# In PubChem BioAssay AID624351 (Southern Research Specialized Biocontainment Screening …, 2012):
# The whole screen tested about 2,400 compounds, of which about 1,400 (58%) were called active.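 Rule for the calls: active = inhibition of 30% or more at any tested dose; inconclusive = primary hits over the limit that were never retested; inactive = the rest.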 So high a share suggests a set chosen from earlier hits. This is one part of the list.
# Experiment: ADP Hunter readout inhibition without MgcRacGAP – biochemical, coupled enzyme counter-screen, artefact control for MgcRacGAP inhibitor project, dose response (AID 624351);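 note: signal is the ADP detection kit reading of free GDP without any GAP enzyme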
# Conditions: fluorescence, no MgcRacGAP; series mostly up to 80 µM
row,Compound,IC50
1,CN(C)c1nc(Oc2ccc(/C=N/O)cc2)nc(N(C)C)n1,inactive
2,Oc1ccc(CCc2ccccn2)cc1,44.9 µM (active)
3,C/C(=N\NC(=O)CSCc1ccccc1Cl)c1cc(O)ccc1O,25.6 µM (active)
4,Oc1ccc(/C=C/c2ccc3ccccc3n2)cc1,30.7 µM (active)
5,COc1ccc(CCNC(=O)CNCC(c2ccccc2)N(C)C)cc1OC (stereo not given),inactive
6,O=C(CSc1nnnn1C1CC1)N1CCN(c2ccc(O)cc2)CC1,31.5 µM (active)
7,COc1cc(/C=C/C(=O)N[C@@H](Cc2c[nH]c3ccccc23)C(=O)O)ccc1O,83.7 µM (active)
8,COc1ccc(Br)cc1CN(C)CC(=O)NCCc1ccccc1,inactive
9,C/C=C/c1ccc(OCCCCN2CCN(CC)CC2)c(OC)c1,inactive
10,Cc1[nH]c2ccccc2c1/C=N\NC(=O)CNc1ccc2c(c1)OCO2,inactive
11,CCS(=O)(=O)c1nn2c(N)c(/C=C3/C=CC(=O)C(OC)=C3)c(=O)nc2s1,39.6 µM (active)
12,c1ccc(Nc2cc(Nc3ccccc3)[nH]n2)cc1,57.9 µM (active)
13,CN1CCCN(Cc2ccccc2C(F)(F)F)CC1,inactive
14,COC(=O)C1=C(C)N(Cc2ccco2)C(=O)C1,inactive
15,COc1ccccc1OCC#CCn1ccnc1,inactive
16,O=c1oc(-c2ccc(O)c(O)c2)cc2cc(O)cc(O)c12,23 µM (active)
17,COc1ccc(NCCC(O)c2ccc(Cl)cc2)cc1 (stereo not given),28 µM (active)
18,O=C(c1cccs1)N1CCN(Cc2ccncc2)CC1,inactive
19,CC1=CC(c2ccccc2)NC(=S)N1 (stereo not given),inactive
20,CCOC(=O)c1[nH]c2ccccc2c1NC(=S)Nc1cccc(C)c1C,46 µM (active)
21,N=C(N)c1ccc(/C=C/c2ccc(C(=N)N)cc2O)cc1,inactive
22,CCN(CC)CCNCC(=O)Nc1ccc(Oc2ccccc2)cc1,inactive
23,COc1cc(/C=N/NC(=O)c2nnn(-c3nonc3N)c2C(C)C)ccc1O,40.7 µM (active)
24,COC(=O)C1CCN(C(=O)COC(=O)/C=C/c2ccc(O)c(OC)c2)CC1,44 µM (active)
25,Nc1cc([N+](=O)[O-])ccc1Nc1ccc(O)cc1,36.7 µM (active)
26,CCN(Cc1ccncc1)Cc1ccc(OC)cc1OC,inactive
27,COc1cc(/C=N/NC(=O)c2ccc(=O)[nH]n2)ccc1O,26.3 µM (active)

row,Compound,IC50
1,C=CCc1ccc(OCCOCCNCCCC)c(OC)c1,inactive
2,Cc1cc(NC(=O)CN2CCN(C)CC2)no1,inactive
3,O=C(Nc1ccc(N2CCCCC2)cc1)c1ccccc1,inactive
4,COc1cc(/C=C2\C(=O)N(CCC#N)N=C2C)ccc1OCC(=O)Nc1ccccc1,inactive
5,COc1ccc(C(=O)/C=C/c2ccc(O)cc2)cc1,42.2 µM (active)
6,COc1ccc(CN2CCC(N(CCc3ccccc3)Cc3ccccc3)CC2)c(OC)c1,inactive
7,O=C(O)c1ccccc1NS(=O)(=O)c1ccc(N/N=C/c2ccc(O)c(O)c2)c([N+](=O)[O-])c1,69.8 µM (active)
8,CCN(CC)c1ccc(/C=N/Nc2nc(C)cc(C)n2)c(O)c1,65.2 µM (active)
9,COc1cc(/C=C/C(=O)OCC(=O)NCCC2=CCCCC2)ccc1O,51.8 µM (active)
10,COc1cc(OC)c(C(=O)Nc2ccc(N(C)C)cc2)cc1OC,27.2 µM (active)
11,CCOc1cc(/C=C2\SC(N3CCCC(C)C3)=NC2=O)ccc1O (stereo not given),33.4 µM (active)
12,CCN1/C(=C/c2ccc3cc(C)ccc3[n+]2CC)Sc2ccccc21,inactive
13,COc1cc2c(cc1NC(=S)Nc1ccccc1C)oc1ccccc12,41.1 µM (active)
14,CCN(CC)c1ccc(C(=C2C=CC(=[N+](CC)CC)C=C2)c2ccc(N(CC)CC)cc2)cc1,45.3 µM (active)
15,COc1ccc(N2CCN(C(=O)c3ccc(Br)o3)CC2)cc1,inactive
16,CCOc1cc(/C=N/NC(=O)c2ccccc2-n2cccc2)ccc1O,44.9 µM (active)
17,COc1cc(/C=N\NC(=O)c2ccc(Cn3nc([N+](=O)[O-])c(Cl)c3C)o2)ccc1O,33.9 µM (active)
18,CCOC(=O)c1sc(/N=C/c2ccc(O)cc2O)cc1C,24.7 µM (active)
19,Oc1ccc(Cc2ccccc2Cl)c(O)c1,60.2 µM (active)
20,CCc1ccc(O)c(N=Cc2cccc(C)c2O)c1,50.5 µM (active)
21,COc1ccc(S(=O)(=O)N2CCC(N3CCN(c4ccccc4OC)CC3)CC2)cc1,inactive
22,COc1cc(CC(=O)OCC(=O)Nc2ccc(N(C)C)cc2)cc(OC)c1OC,68 µM (active)
23,COc1ccc(N)cc1NC(=O)CN1CCOCC1,inactive
24,O=C(O)C1CCN(Cc2cnn(-c3ccccc3)c2-n2cccc2)CC1,inactive
25,CCCC(=Nc1ccc(N)cc1)C1=C(O)C(C(=O)OC)C(C)(C)CC1=O (stereo not given),14.8 µM (active)
26,Cc1ccc(S(=O)(=O)/N=S(/c2ccccc2)C(C)C)cc1 (stereo not given),inactive
27,Cc1cc(NS(=O)(=O)c2ccc(Nc3nc(-c4ccc(O)cc4)cs3)cc2)no1,30.2 µM (active)

row,Compound,IC50
1,O=C1/C(=C\c2ccco2)CCC/C1=C\c1ccco1,inactive
2,O=c1oc2cc(O)ccc2c2oc3cc(O)ccc3c12,54.1 µM (active)
3,COc1cc(/C=N/Nc2ccc(C(F)(F)F)cn2)ccc1O,52.5 µM (active)
4,O=C(CNC1CC1)Nc1cc(C(F)(F)F)ccc1Cl,inactive
5,COc1cc(CNc2ccc(N3CCN(C(C)=O)CC3)cc2)ccc1OCc1ccccc1,13.4 µM (active)
6,COc1ccc(-n2cnc(=S)[nH]c2=S)cc1,inactive
7,C[C@@H]1O[C@@H](OC[C@H]2O[C@@H](Oc3cc(O)c4c(=O)cc(-c5ccc(O)c(O)c5)oc4c3)[C@H](O)[C@@H](O)[C@@H]2O)[C@H](O)[C@H](O)[C@H]1O,46 µM (active)
8,O=C(CNCc1ccccn1)Nc1cc(C(F)(F)F)ccc1N1CCOCC1,inactive
9,Oc1cccc(Nc2ccccc2)c1,59.1 µM (active)
10,COc1ccc(CN2CCN(Cc3c[nH]c4ccccc34)CC2)c(OC)c1,inactive
11,CC1(C)OC(C)(C)/C(=C/Nc2ccc(O)cc2)C1=O,22.2 µM (active)
12,Cn1nccc1C(=O)Nc1ccc(OC(=O)c2ccnn2C)cc1,inactive
13,CCn1c(/C=C/c2ccc(O)cc2)nc2ccccc2c1=O,44.8 µM (active)
14,CSc1ccccc1NC(=O)CNCCCN1CCOCC1,inactive
15,COc1ccc(-c2cc3ccccc3n2CC(O)CN2CCCCC2)cc1 (stereo not given),inactive
16,CCOc1cc(/C=N/NC(=O)c2cc(C3CC3)[nH]n2)ccc1O,56.1 µM (active)
17,C/C=C/C=C/C(=O)[C@@H]1[C@@H]([C@]2(C)OC(=O)C(C)=C2O)[C@H]2/C(=C(O)/C=C/C=C/C)C(=O)[C@]1(C)C(=O)C2(C)O (stereo not given in full),inactive
18,CCc1cc(/C(Cc2cscn2)=N\O)c(O)cc1O,52.1 µM (active)
19,COc1cc2c(cc1NC(=S)Nc1cccc3ccccc13)oc1ccccc12,36.9 µM (active)
20,Cc1ccc(S(=O)(=O)N[C@H](C(=O)OCn2nnc3ccccc3c2=O)C(C)C)cc1,inactive
21,Cn1c(=O)[nH]c(=O)c2c1[nH]c(=S)n2Cc1ccccc1,19.2 µM (active)
22,CCC(=O)Nc1ccc(Nc2ccccc2)cc1,55.9 µM (active)
23,Oc1ccc(Nc2ncnc3c2oc2ccccc23)cc1,20 µM (active)
24,COc1cc(/C=N\NC(=O)CNC(=O)C(c2ccccc2)c2ccccc2)ccc1O,50.6 µM (active)
25,CCOc1cc(/C=C(\C#N)C(=O)NCc2cccnc2)ccc1O,45.3 µM (active)
26,O=C(COC(=O)c1c2c(nc3ccccc13)/C(=C/c1ccco1)CC2)NC1CCCC1,inactive
27,Cc1ccc(S(=O)(=O)Oc2ccc(/C=C3\C(=N)N4N=C(S(C)(=O)=O)SC4=NC3=O)cc2)cc1,inactive

row,Compound,IC50
1,Nc1ccc(N=Nc2ccc(O)cc2)c(N)n1,10.2 µM (active)
2,OCCN1CCN(CC(O)COC(c2ccc(F)cc2)c2ccc(F)cc2)CC1 (stereo not given),inactive
3,Cc1cc(O)ccc1N=Cc1c(C(F)(F)F)[nH][nH]c1=O,32.8 µM (active)
4,O=C1NC(=S)NC1=Cc1ccc(O)cc1,10.2 µM (active)
5,Cc1ccc(CN2CCN(C(=O)CC(C)C)CC2)cc1,inactive
6,Cc1cc(/C=C(\C#N)C(=O)N2CCCCC2)cc(C)c1O,56.9 µM (active)
7,N=C1/C(=C/c2ccc(Br)o2)C(=O)N=C2SC(CC(=O)N3CCCC3)=NN12,inactive
8,C#CCOCCOCCOCCNc1nc(N2CCN(C(=O)C([C@@H](C)O)n3cc([C@@H](N)CCCCN)nn3)CC2)nc(N2CCN(C(=O)[C@H](CCCCN)n3cc(CN)nn3)CC2)n1 (stereo not given in full),inactive
9,Cc1ccc(Cl)c(OCCCN(C)Cc2ccccc2)c1,inactive
10,CCOC(=O)C1CCN(C2=NC(=O)/C(=C/c3ccc(O)cc3)S2)CC1,22.2 µM (active)
11,C=CCc1c(C)nc(-c2ccccc2)nc1Nc1ccc(O)cc1,41.3 µM (active)
12,CCOc1cc(/C=N/Nc2nc(=O)[nH]nc2C)ccc1O,43.9 µM (active)
13,O=C(O)C1Nc2c(O)cc(Cl)c([N+](=O)[O-])c2C2C=CCC12 (stereo not given),inactive
14,O=C(CCN1CCCCCC1)Nc1ccc2c(c1)OCCO2,inactive
15,COc1cc(/C=N/NC(=O)c2nonc2C)ccc1O,25.6 µM (active)
16,Cc1cc(C)c(OCC(O)CN2CCN(C(=O)c3ccccc3)CC2)c(C)c1 (stereo not given),inactive
17,CC1(C)CC[C@]2(C(=O)n3ccnc3)CC[C@]3(C)[C@H](C(=O)C=C4[C@@]5(C)C=C(C#N)C(=O)C(C)(C)[C@@H]5CC[C@]43C)[C@@H]2C1,inactive
18,COc1ccc(NCc2cc3cc(OC)ccc3[nH]c2=O)cc1,inactive
19,Cc1cc(-c2n[nH]c(=S)n2/N=C/c2ccccc2[N+](=O)[O-])n[nH]1,83.5 µM (active)
20,Cc1ccc(C2=NOC(=O)/C2=C\c2ccc(C)o2)cc1,inactive
21,Cc1cccc2sc(NNC(=O)c3cc(=O)c4ccccc4o3)nc12,64.9 µM (active)
22,COc1cc(N)c2ncccc2c1OC,63.8 µM (active)
23,COc1cc(/C=N/Nc2nc(C)cc(=O)[nH]2)ccc1O,24.9 µM (active)
24,COc1ccc(NC(=O)/C(Cl)=C(/Cl)S(=O)Cc2ccccc2)cn1 (stereo not given),inactive
